Source: PubChem
EWS-Fli inh: EWS/Fli-driven NR0B1 reporter inhibitors, primary screen, A673 cells, NR0B1 luciferase, luminescence, MLPCN library; viability-normalised; inhibition, % at 12.6 µM; 0.67% of 350,000 active; AID 651661, 2012;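 active = mean inhibition of at least 50% after viability correction, with every replicate also passing that limit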;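 also: firefly luciferase signal divided by Alamar Blue viability fluorescence both relative to DMSO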
miR-122 sensor: miR-122 Renilla sensor signal increase in Huh7, primary screen, miR-122 inhibitor project, cell-based, single point, plate reader; 0.3% of 340,000 active; activation (reporter increase), % at 12.5 µM; Huh7 miR-122 Renilla luciferase sensor, 48 h; neutral wells = 0, positive control = 100;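 active = mean replicate activation score at least 90 and every replicate individually at or above 90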;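 also: higher luciferase means less miR-122 activity so hits act as miR-122 inhibitors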
PAX8 reporter: inhibitors of PAX8-driven TPO luciferase reporter, primary screen, RMG-I cells, single concentration. 1.2% of 360,000 active. SteadyGlo, 24 h. inhibition, % at 12.6 µM. AID 652154, 2013;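 active = mean replicate inhibition at least 60% with every replicate also reaching 60%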;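 also: luciferase light reporting Pax8 driven TPO promoter activity; plate controls were median of neutral control wells for no effect and mitoxantrone controls for full effect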
HIV Env fusion: inhibitors of HIV-1 Env-driven cell-cell fusion, primary screen, HeLa-JRFL effector, CEM21 target cells, luciferase; inhibition, % at 12.3 µM; AID 651610, 2012; 1.1% of 360,000 active;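 active = mean replicate inhibition score of at least 50 and every replicate individually at or above 50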;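 also: 0% = plate neutral controls and 100% = maraviroc near 300 nM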
INS-1E GSIS act: GLuc luminescence reporter in INS-1E cells, primary screen for activators of glucose-dependent secretion of insulin. INS-1E GLuc reporter insulin secretion, 2-3 h. activation, % at 16.6 µM. 0.61% of 370,000 active. AID 743287, 2014;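 active = lowest replicate activation of at least 40%, so every replicate reaches that level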;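 also: 0% = median of neutral control wells and 100% = median of IBMX positive control wells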
Statin myotox sup: suppressors of statin myotoxicity in C2C12 myotubes, primary screen, cell-based, single point, plate reader. C2C12 myotubes + simvastatin, ATP luminescence, 48 h; scaled: DMSO 0, geranylgeraniol control 100. rescue of ATP level, % at 7.49 µM. 0.78% of 330,000 active;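 active = mean ATP rescue above about 67%, or every replicate alone reaching that limit, limit read from the data, passing the limit was not always enough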;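 also: myotubes were challenged with 10 µM simvastatin during compound exposure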
* hit, by the source's call; [ ] = dose if it differs, or a comment. The list is not random: actives were taken first. Their share in the collection is about 3.1%.

Screening Cc1cc(C)c(C#N)c(N2CCCC(C(N)=O)C2)n1 (configuration not stated) returned miR-122 sensor -16 and Statin myotox sup 170*.
Screening COc1cccc(C(=O)Nc2ccc3c(c2)OC[C@@H](C)N(C(C)=O)C[C@H](C)[C@@H](OC)CN(C)C3=O)c1 returned INS-1E GSIS act -9.
For Nc1nc2ccccc2n1Cc1ccc(Cl)c(Cl)c1 the results were EWS-Fli inh 14, PAX8 reporter -7, HIV Env fusion inconclusive, INS-1E GSIS act -29 and Statin myotox sup -2.
Screening CO[C@H](CN(C)S(=O)(=O)c1ccccc1)[C@@H](C)CN(C(=O)Nc1ccccc1F)[C@@H](C)CO returned EWS-Fli inh -13, INS-1E GSIS act 4 and Statin myotox sup 2.
C[C@H](CO)N1C[C@H](C)[C@H](CN(C)C(=O)Cc2ccccc2)Oc2cc(-c3cncnc3)ccc2S1(=O)=O was read as EWS-Fli inh 4, miR-122 sensor 8[16.7 µM], PAX8 reporter -21, HIV Env fusion -3[16.7 µM], INS-1E GSIS act -3 and Statin myotox sup -8.
`c1cnc2c(-c3cccc4nccn34)cccc2c1` gave EWS-Fli inh -2, miR-122 sensor 3, PAX8 reporter -3, HIV Env fusion -13, INS-1E GSIS act 4 and Statin myotox sup -3.
For C[C@H]1CCCCO[C@H](CN(C)C(=O)C2CCCCC2)[C@@H](C)CN([C@@H](C)CO)C(=O)c2cc(NC(=O)Cc3ccccc3)ccc2O1 the results were EWS-Fli inh -4, miR-122 sensor -10[16.7 µM], PAX8 reporter 4, HIV Env fusion -11[16.7 µM], INS-1E GSIS act -27 and Statin myotox sup 80*.
CN(C)C1=NC[C@H](Cc2ccccc2)N1CC1CCCCCC1 was read as EWS-Fli inh 5, miR-122 sensor -1, PAX8 reporter 5, HIV Env fusion -25, INS-1E GSIS act -9 and Statin myotox sup 97*.
CN(c1ccccc1)S(=O)(=O)c1cccc(NC(=O)C2=NNC(=O)CC2)c1 was read as EWS-Fli inh -2, miR-122 sensor -4, HIV Env fusion 64*, INS-1E GSIS act 2 and Statin myotox sup 0.
CCOc1ccccc1NC(=O)CN(C)S(=O)(=O)c1cnc[nH]1 was read as EWS-Fli inh 0, PAX8 reporter 5, HIV Env fusion -9 and INS-1E GSIS act -3.
`CC(=O)Nc1ccc(S(=O)(=O)N2CCN(CCCOc3ccccc3Cl)CC2)cc1` gave PAX8 reporter 20 and HIV Env fusion -27.
For C[C@@H]1CN([C@H](C)CO)C(=O)Cc2cc(NC(=O)Cc3ccccc3)ccc2O[C@H]1CN(C)C(=O)Nc1ccccc1 the results were EWS-Fli inh -14, miR-122 sensor 3[16.7 µM], PAX8 reporter -12, HIV Env fusion 10[16.7 µM], INS-1E GSIS act -1 and Statin myotox sup 23.
Cc1nc2c(o1)C(=O)c1ccccc1C2=Nc1ccccc1 was read as EWS-Fli inh 2, PAX8 reporter 10, HIV Env fusion 79* and INS-1E GSIS act 14.
CCOC(=O)[C@]12CCC=C1N(Cc1ccc3c(c1)OCO3)C(=O)[C@H](CC(=O)NCC13CC4CC(CC(C4)C1)C3)C2 was read as EWS-Fli inh 0, PAX8 reporter 7, HIV Env fusion 77* and INS-1E GSIS act -24.
C[C@@H]1CN([C@@H](C)CO)C(=O)c2cc(NS(C)(=O)=O)ccc2O[C@@H]1CN(C)Cc1ccccc1 was read as EWS-Fli inh -6, miR-122 sensor -6[16.7 µM], PAX8 reporter -10, HIV Env fusion -3[16.7 µM], INS-1E GSIS act 16 and Statin myotox sup -20.
CCN(CCCNC(=O)CC(C(=O)N1CCc2ccccc21)n1ccnc1)c1ccccc1 (configuration not stated) was read as miR-122 sensor 2, HIV Env fusion 63*, INS-1E GSIS act -31 and Statin myotox sup 35.
